# The campaign covered roughly 48,000 compounds. About 13,000 (27%) showed an effect of 50% or more. The list shows a part of the results.
# System: Wolbachia pipientis
# Assay: Anti-Wolbachia Cell-Based Screen
# Type: functional
# Set-up: scale not given: in the data most compounds retested in dose-response had high values
# Settings: 5 µM
row,Structure (SMILES),Percent Effect [%]
1,C=C(C)Cn1ccc2cc(OC)c(F)cc2c1=O,-16.88
2,CCC(=O)Nc1ccc2c(c1)C1(CCOCC1)CN2CCOC.O=C(O)C(F)(F)F,101.5
3,Cn1cc(C(=O)CC2CCCN2C(=O)c2ccc(Cl)o2)cn1 (stereo not drawn),3.308
4,CCC[C@H]1CN(CCCO)C[C@@H]1NC(=O)Cn1cc(C)cn1,-8.445
5,Cc1nc(N)nc(N2CCOc3ccc(CO)cc3C2)c1C,-10.79
6,Cc1csc(Nc2nccnc2C2CCCN2S(C)(=O)=O)n1 (stereo not drawn),47.35
7,COc1ccc(Cl)cc1CS(=O)(=O)Cc1nc(C)no1,9.011
8,CC(=O)NCCNC(=O)c1cnc(C(C)(C)C)s1,109.1
9,CC(C)c1cccc(CSc2nnc(CN3CCCC3=O)o2)n1,6.014
10,CC(C)S(=O)(=O)CC(=O)N(Cc1ccsc1)c1ccccc1,-3.342
11,Cc1cccc(OC2CCN(c3ncc(C#N)cc3Cl)CC2)n1,-14.79
12,N#Cc1ccccc1CC1CCCS(=O)(=O)C1 (stereo not drawn),23.18
13,COc1ccc(CN(C)c2nc3c(cnn3C)c(=O)[nH]2)c(OC)c1,-2.005
14,O=C(Cc1ccco1)N1C[C@H]2CCC[C@@]2(COCc2cccnc2)C1,-4.256
15,CN1C[C@H](O)C[C@H]1c1nc(-c2ccc(OC(F)(F)F)cc2)no1,-6.164
16,CNC(=O)Cc1noc(Cc2ccc3c(c2)CCCC3)n1,11.56
17,O=C(O)C(F)(F)F.O=C1CO[C@@H]2CN(CC3CC3)C[C@H]2N1Cc1cccc(F)c1,2.959
18,Cc1csc(CNC(=O)N(C)Cc2nnc3n2CCC3)n1,-16.98
19,CCNC(=O)NC(=O)CN1CCOC(c2ccc(Br)cc2)C1 (stereo not drawn),-12.38
20,CCc1nccn1C1CCCN(C(=O)c2cncn2-c2ccccc2)C1 (stereo not drawn),-5.728
21,Cc1ncsc1CCN(C)C(=O)CN1CC2(CCCC2)CC1=O,-2.773
22,CNC(=O)c1cccc(CCNc2ncc(Br)cn2)c1,-10.19
23,O=S(=O)(CCC1CCCO1)NCc1ncc(-c2ccccc2)o1 (stereo not drawn),-10.29
24,CCCN(Cc1ccc(C#N)cc1)Cc1nnsc1Cl,8.987
25,CC(C)OCc1nn(C)c2c1CCN(Cc1ccco1)C2.O=C(O)C(F)(F)F,-9.352
26,Cc1nc(CNC(=O)Nc2ccc3c(c2)CCCC(=O)N3)sc1C,3.802

row,Structure (SMILES),Percent Effect [%]
1,Cc1ccnc(OC[C@]23COC[C@H]2CN(C(=O)Cc2ccsc2)C3)n1,106.6
2,O=C(O)C(F)(F)F.O=C(c1cnccn1)N1CCCC2(CCN(Cc3ccsc3)C2)C1 (stereo not drawn),100.1
3,COC(=O)N1CCc2ccccc2C1C(=O)NCc1ccncc1 (stereo not drawn),5.289
4,O=S(=O)(C1CC1)N1CCOC2(COCCN(c3ncccn3)C2)C1 (stereo not drawn),-6.11
5,COC(=O)C(C)(C)NC(=O)C1CC(=O)N(C2CC2)C1 (stereo not drawn),103.7
6,COc1ccc(C2C3=C(COC3=O)Nc3[nH]nc(C)c32)cc1OC (stereo not drawn),3.297
7,Cc1nn(C)c(C)c1CN1CCCC(c2ccc(C(=O)O)cc2)C1 (stereo not drawn),16.04
8,CCOc1cccc(C(C)NC(=O)N2CCC(C(N)=O)CC2)c1 (stereo not drawn),-12.9
9,Cn1cc(CCC(=O)N2C[C@H]3CC[C@@H]2CN(Cc2ccccc2)C3)cn1,-15.29
10,CC(C)[C@@H]1CN(c2ncc(F)cn2)C[C@H]1NC(=O)N(C)C,70.99
11,Cc1cc(Cl)c(C)c(S(=O)(=O)N2CCN(Cc3ccncc3)CC2)c1Cl,94.36
12,Cc1nc2c(c(N3CC=CC3)n1)CCN(Cc1ccoc1)CC2,2.971
13,COc1ccccc1C(=O)Nc1c(F)c(C(=O)NCCC(C)C)nn1C,138.9
14,Cc1nccc(CN2CC[C@@]3(CCCN3Cc3ccccc3)[C@@H](O)C2)n1,93.51
15,CNC(=O)c1cccc(CN2CCN(c3ccncc3)CC2)c1,83.93
16,CC(=O)N[C@H](C)c1c(-c2ccc(Cl)cc2)noc1C(=O)O,-1.378
17,CCc1csc(CNC2CCN(c3ccc(C)cc3)CC2)n1,-9.18
18,CC1=C(c2ccc(Cl)cc2)S(=O)(=O)N=C1N1CCc2ccccc21,182.9
19,Cc1cnc(N2CCOC3(COCCN(c4nccs4)C3)C2)nc1 (stereo not drawn),7.245
20,O=C(CS(=O)(=O)Cc1ccc(F)cc1)NCc1ccccc1F,-12.49
21,CCCSc1nc(O)c(CC)c(=O)n1-c1ccccc1,-0.2298
22,CCc1ccc(CNCC2CCN(CCO)CC2)cc1,-51.45
23,COCc1ncc(-c2nccn2CCS(C)(=O)=O)cn1,120.2
24,CN(c1cccnn1)[C@@H]1CC[C@@H]2CN(Cc3ccccc3C(=O)O)C[C@@H]21,106.4
25,OCCC1CN(c2ncnc3[nH]cnc23)CCN1Cc1cccs1 (stereo not drawn),9.965
26,COc1c(C)cnc(CN2CCC(N(C)C(=O)C3CC3)CC2)c1C,110.7

row,Structure (SMILES),Percent Effect [%]
1,O=C(NCCn1ccnc1)N1CCCC1c1ccsc1 (stereo not drawn),8.592
2,CC(C)OC(=O)N1C[C@H]2CC[C@@H]1CN(C(=O)c1ccccn1)C2,1.179
3,CCS(=O)(=O)N1CCC(Nc2ccc(C#N)cc2F)CC1,19.57
4,c1cnc(N2CCC3(CCCN(CC4CCCCC4)C3)C2)cn1 (stereo not drawn),13.44
5,COc1coc(C(=O)Nc2ccncc2)cc1=O,119.4
6,O=C(CN1CCNCC1)N1CC[C@@H](c2ccc3ccccc3c2)[C@H](O)C1,6.521
7,CCc1nnc(N2C[C@@H](NC(C)=O)[C@H](c3ccc(C)o3)C2)s1,0.4936
8,O=C(O)C(F)(F)F.O=C(c1ccco1)N1C[C@@H]2CCN(c3cccnc3)C[C@@H]2C1,15.12
9,CC(=O)c1cccc(S(=O)(=O)N2CSCC2C(=O)NCC(F)(F)F)c1 (stereo not drawn),8.95
10,Cc1ccc(-c2ccc(C(=O)NCC(N)=O)c(F)c2)cc1,-9.702
11,Cc1ccc(C)c(NS(=O)(=O)c2cc3c(c(C(=O)O)c2)OCCO3)c1,110.3
12,CC(C)n1cnnc1Cn1c(=O)ccc2ccccc21,-18.72
13,O=C1CCSCC(C(=O)N2CCOCC2)N1 (stereo not drawn),-11.6
14,COc1cc(Cl)ccc1C(=O)NCc1n[nH]c(C)n1,-9.051
15,O=C1Cc2cc(NC(=O)N3CCCN(Cc4cccs4)CC3)ccc2N1,-14
16,CC(C)CC(=O)N1CC[C@@H]2CN(CC(=O)N(C)C)S(=O)(=O)[C@@H]2CC1,-34.28
17,CC(NC(=O)CCc1nc(C(C)(C)C)no1)c1nnc2n1CCC2 (stereo not drawn),1.388
18,NC(=O)C1CCCCN1C(=O)c1ccc(Br)s1 (stereo not drawn),11.69
19,CSCCC(CO)NC(=O)c1sc(-c2ccccc2Cl)nc1C (stereo not drawn),13.6
20,CN(c1ncc(C(=O)Nc2ccccc2)c(N)n1)C1CCCCC1,-11.44
21,Cc1ccc2c(n1)N(Cc1cccnc1)CCN(Cc1cnn(C)c1)C2,105.8
22,O=C(Nc1cccs1)N1CC(c2nc(C3CC3)no2)C1,10.74
23,Cc1ccc(C(=O)Nc2ccc(S(=O)(=O)/N=C3\CCCN3C)cc2)s1,80.8
24,COc1cccc(-c2cc(NCCN(C)C)nc3[nH]ccc23)n1,-69.14
25,CCCN(Cc1nc2ccccc2[nH]1)Cc1ccccc1OC,-7.618
26,NC(=O)c1nnn(-c2ccc(Cl)cc2)n1,106

row,Structure (SMILES),Percent Effect [%]
1,Cc1noc(CCCC(=O)NC(C)c2nnc3n2CCCCC3)n1 (stereo not drawn),-8.198
2,Cc1cnc(NC(=O)NCCOc2ncccc2Cl)s1,12.43
3,CC(NC(=O)NC1CCN(Cc2ccccn2)CC1)c1nncn1C (stereo not drawn),0.2394
4,Cc1nc(-c2ccsc2)ccc1C(=O)NCCC1CCCO1 (stereo not drawn),-16.18
5,N#Cc1ccc(N2CCC3(CCC(=O)N3Cc3cccnc3)CC2)nc1.O=C(O)C(F)(F)F.O=C(O)C(F)(F)F,109.7
6,COc1cccc(-c2noc(CN3CCOCC3C)n2)c1 (stereo not drawn),120.5
7,CCN(C)C(=O)c1cc(-c2ccn(C(C)C)n2)n2ccccc12,6.69
8,COCC1c2c(cnn2C)CCN1C(=O)c1ccc2c(c1)OCO2 (stereo not drawn),20.59
9,CC(C)NC1CCc2[nH]c(=O)ccc2C1.O=C(O)C(F)(F)F (stereo not drawn),105.5
10,O=C(NCCC1=CCCCC1)C1CCCN(c2ccc3nncn3n2)C1 (stereo not drawn),4.301
11,CC(C)c1cc(NC(=O)CN2CCCC(Cn3cncn3)C2)on1 (stereo not drawn),3.767
12,O=C1CCC2(CCN(Cc3ccc(F)cc3Cl)CC2)CN1CCO,-18.28
13,CSc1cc2c(cc1NC(=O)NCC(=O)N(C)C)OCCO2,-7.029
14,CCO[C@@H]1CC[C@H]2[C@H]1OCCN2C(=O)c1nn(C)c2ccccc12,106.4
15,CNC(=O)N1CCOCC1c1c(C)nn(C)c1C (stereo not drawn),-10.34
16,Cc1noc(C)c1C(=O)N1C[C@H]2CCC[C@@]2(COc2ccccn2)C1.O=C(O)C(F)(F)F,-9.504
17,CC1=NN(c2ccc(C(=O)OCCNC(=O)c3ccncc3)cc2)CC1,6.071
18,CCn1nc2c(cc1=O)CN(CC(=O)Nc1nnc(C)s1)CC2,120.7
19,CCc1ncc(C(=O)N2CCCCC2Cn2cccn2)s1 (stereo not drawn),-1.613
20,COCCNc1cc(C2CCCNC2)ccn1.Cl (stereo not drawn),131.3
21,COCCN1CCc2ncnc(-c3ccccc3)c2CC1.O=C(O)C(F)(F)F,98.59
22,CCCn1[nH]cc/c1=N\C(=O)CN1CCc2c(nc(C3CC3)n2C)C1,122.4
23,Cc1ccc(Cl)c2ccc(NC(CO)CO)nc12,-18.64
24,O=C(c1cccc(S(=O)(=O)NCCc2ccccn2)c1)N1CCOCC1,-3.428
25,CN(CCCNC(=O)c1ccccc1OCC(N)=O)CC(F)(F)F,8.203

# From ChEMBL document CHEMBL3988442, “University of Dundee, Small-Polar-MMV Screening Library” (2021)
